Laboratory results taken from PubChem BioAssay AID652054 (National Center for Advancing Translational Sciences (NCATS), 2013).
Out of some 360,000 compounds screened, about 9,100 (2.5%) were called active. Another 4% or so got no clear call; they are omitted. The sample as a whole holds a higher share of actives than the screen did. A number with no mark means an inactive call. Rule as the data show it: active = max response below about -50%; inconclusive = no clear call, values can overlap the other calls; inactive = above that.

target: D(3) dopamine receptor (Homo sapiens) (UniProt P35462); assay: qHTS of D3 Dopamine Receptor Antagonist: qHTS; settings: D3R cells, DiscoveRx beta-arrestin luminescence, antagonist mode; hits give low values
Sequence (P35462 whole entry, looked up): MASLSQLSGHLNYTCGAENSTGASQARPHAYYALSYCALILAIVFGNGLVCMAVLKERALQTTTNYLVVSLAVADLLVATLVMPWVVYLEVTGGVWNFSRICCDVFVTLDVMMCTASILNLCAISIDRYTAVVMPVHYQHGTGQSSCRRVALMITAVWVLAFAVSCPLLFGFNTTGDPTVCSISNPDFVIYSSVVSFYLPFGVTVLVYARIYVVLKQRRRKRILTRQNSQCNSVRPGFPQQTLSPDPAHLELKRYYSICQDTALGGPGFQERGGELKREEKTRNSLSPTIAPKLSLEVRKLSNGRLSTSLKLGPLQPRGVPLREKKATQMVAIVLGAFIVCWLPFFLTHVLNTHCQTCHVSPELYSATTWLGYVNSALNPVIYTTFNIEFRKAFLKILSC
Procedure, shortened: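 Cells expressing the human receptor were seeded at 1500 cells/well, incubated overnight at 37 degrees C in 5% CO2, then exposed to library compounds with dopamine controls for 90 minutes at 37 degrees C before luminescent detection.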
% is scaled to controls: 0 for no effect and ±100 for the full control effect.

Structure (SMILES) | max response, negative = inhibition
CO[C@@H]1CN(C)C(=O)c2cc(NC(=O)C3CC3)ccc2OC[C@H](C)N(C(=O)CN2CCOCC2)C[C@@H]1C | -4.53%
CC[C@@H]1CC2=C(C(=O)OC(C)(C)O2)[C@@H](CC)O1 | 16.4%
CCOC(=O)C1CCCN(C(=O)c2ccc(N(C)C)cc2)CC1 (stereo not given) | 22.6%
CC(=O)c1cc(-c2ccccc2)[nH]c1N1CCCC1 | 0%
CCOc1cc(/C=N/NC(=O)c2ccncc2)cc(Br)c1O | 2.27%
COC(=O)c1ccc2nc(-c3ccc(OC)c(OC)c3)c(Cc3ccccc3)n2c1 | 1.12%
CC(C)N=C1CCCC1C(=S)SSC(=S)C1CCCC1=NC(C)C (stereo not given) | -68.8% (active)
Cc1ccc(NC(=O)[C@H](Cc2ccccc2)NC(=O)CC[C@H]2O[C@@H](n3ccc(=O)[nH]c3=O)[C@H](O)[C@@H]2O)cc1C | -15.6%
COc1cccc(-c2nc(CS(=O)CC(=O)NCc3ccc(F)cc3)c(C)o2)c1 (stereo not given) | -12.9%
COc1cc(C(O)c2nc(-c3cccc(C(=O)O)c3)cs2)ccc1F (stereo not given) | 5.94%
CC(=O)c1ccc(OCC(=O)N(C)C2CCS(=O)(=O)C2)cc1 (stereo not given) | -0.617%
CCOC(=O)C1CCCCN1Cc1ccc(OC)c(OC)c1OC (stereo not given) | -50.5% (active)
CC(C)C[C@@H]1Cc2[nH][nH]c(=O)c2[C@H](CCc2ccccc2)O1 | -13%
Nc1ncnc2c1ncn2[C@@H]1O[C@H](CNC(=O)[C@H](N)Cc2cccnc2)[C@@H](O)[C@H]1O | 1.65%
CCCC(c1nnnn1C(C)(C)C)N1CCN(Cc2ccccc2)CC1 (stereo not given) | -5.41%
COc1ccc(Sc2ccc(NC(=O)c3cccc(Cl)c3)cc2C#N)cc1 | 28.7%
O=C(CSc1nc2cccc(F)c2c(=O)n1-c1ccccc1)Nc1ccc2c(c1)CCC2 | -3.93%
O=C(CCCn1c(=O)[nH]c2cc(Cl)ccc2c1=O)NCCN1CCN(c2ccccc2)CC1 | -29.2%
C#CCN(C[C@@H]1[C@@H](OC(=O)NC2CC2)[C@@H](OC(=O)NC2CC2)Cn2c(=O)ccc(=O)n21)S(=O)(=O)c1ccc(C)cc1 | 13.1%
Clc1ccc(CN2CCCCCC2)cc1Cl | -62.3% (active)

Structure (SMILES) | max response, negative = inhibition
CCN(CC)CCN(C)C(c1ccnc2ccccc12)c1nnnn1-c1ccc2c(c1)OCCO2 (stereo not given) | 0%
CC1Cc2ccccc2N1S(=O)(=O)c1cccc(C(=O)NCC(c2ccco2)N2CCCC2)c1 (stereo not given) | -17.2%
CNc1cncc(-c2ccc(NS(C)(=O)=O)cc2)n1 | -5.71%
Cc1ccccc1S(=O)(=O)N1[C@@H](c2cccc(Cl)c2)C(C(=O)OC(C)(C)C)=CC[C@H]1c1ccc(Cl)cc1 | 6.92%
CCCCC[C@@H]1C=C(C(=O)OCC)[C@H](c2ccccc2)N1S(=O)(=O)c1ccc(C)cc1 | 0%
CCOC(=O)CCC(=O)OCC(=O)NC(C)C1CC2CCC1C2 (stereo not given) | -55.1% (active)
CCOC(=O)[C@]12CCCC=C1N(Cc1ccc3c(c1)OCO3)C(=O)[C@H](CC(=O)NCc1cccs1)C2 | -6.39%
CCc1nc2c(OCCOc3ccccc3)cccn2c1N(C=O)Cc1ccc(OC)cc1 | 12.7%
O=C(O)c1ccccc1/C=N/Nc1ccc(S(=O)(=O)Nc2ccc(Cl)cc2)cc1[N+](=O)[O-] | 6.67%
CC(=O)Nc1ccc2c3c(ccc([N+](=O)[O-])c13)CC2 | -18.8%
CC(=O)Nc1cccc(NC(=O)c2ccc3c(c2)CCN3S(C)(=O)=O)c1 | -9.74%
Cc1ccc(NC(=S)N(CCCN2CCCC2)Cc2cccn2Cc2ccc(Cl)cc2)cc1 | -19%
CCCC(NS(=O)(=O)c1ccc(OC)cc1)C(=O)O (stereo not given) | -4.83%
COc1ccc(CCNC(=O)Nc2ccc3c(c2)c(=O)n(C)n3C)cc1OC | 6.66%
CC(C)C[C@H]1CNC(=O)C(=O)N1C[C@H]1CCCN1C[C@H](Cc1ccc(O)cc1)N1C[C@H](CC(C)C)N(CC2CCCCCC2)C(=O)C1=O | 30.9%
CN1CCN(c2ccc3c(c2)OC[C@H](Cc2ccccc2)NS3(=O)=O)CC1 | -23%
CCCCC(=O)N(c1ccc(OC)cc1)C1C=CS(=O)(=O)C1 (stereo not given) | -109% (active)
CC1(C(=O)NS(=O)(=O)Cc2cccc(Cl)c2)CCN1C(=O)Cc1ccc(Cl)cc1Cl (stereo not given) | 5.64%
CC1CCN(CC(O)COc2ccc(C(=O)c3ccccc3)cc2)CC1 (stereo not given) | 0%
Cc1cc2cc3c(cc2nc1SCC(=O)Nc1c(C)cccc1C)CCC3 | -74.6% (active)

Structure (SMILES) | max response, negative = inhibition
CCCS(=O)(=O)NC(=O)C1(C)CCCN(C(=O)c2cccs2)C1 (stereo not given) | -7.3%
CCOCCCNCc1cc(Br)ccc1OCC | 4.27%
CC1(C(=O)NCc2cccc3ccccc23)CCN1Cc1ccc(-c2ccccc2)o1 (stereo not given) | 34.9%
O=C1Cc2ccccc2Sc2ccc(Cl)cc21 | -51% (active)
COc1ccc2c(-c3ccccc3)cc(SCC(=O)N(C)C3CCS(=O)(=O)C3)nc2c1 (stereo not given) | 0.687%
Cc1ccc(CN2CCN(Cc3cccc(C)n3)CC2CCO)cc1 (stereo not given) | -24.5%
COc1ccccc1CNC(=O)CCCNS(=O)(=O)c1cccc2nsnc12 | -0.0929%
OC[C@@H]1CN(Cc2ccncc2)C[C@H](n2cnc3c(N4CCN(c5ccccc5)CC4)ncnc32)O1 | 3.87%
CC(C)(Oc1ccc(C2CC2(Cl)Cl)cc1)C(=O)O (stereo not given) | -111% (active)
CN(C)CCNc1ccc(-c2n[nH]c(=O)c3ccccc23)cc1[N+](=O)[O-] | -21.7%
OC(c1ccccc1)c1nc(-c2cnc3ccccc3c2)cs1 (stereo not given) | 4.32%
CC(C)Cc1nc(Nc2ccc(S(=O)(=O)N3CCCC3)cc2)c2nnn(Cc3ccccc3)c2n1 | -27.2%
CC(O)C(NS(=O)(=O)c1ccc(Cl)cc1)C(=O)OCc1cc([N+](=O)[O-])cc2c1OCOC2 (stereo not given) | -82.9% (active)
COc1cc(OC)c(C(=O)NCc2ccc3c(c2)OCO3)cc1OC | -7.32%
O=C(COc1ccc(Cl)cc1)NCCC1=CCCCC1 | -11.2%
CCCNC(=O)C1(C)CCCN(C(=O)c2oc3ccccc3c2C)C1 (stereo not given) | -13.3%
O=C(COC(=O)c1ccc(F)cc1)NCC1COc2ccccc2O1 (stereo not given) | -19.4%
NCCCCC(C(=O)O)N(C(=O)OCc1ccccc1)C(=O)OCc1ccccc1 (stereo not given) | -55.1% (active)
O=C(Nc1nccs1)C1CCCN1S(=O)(=O)c1cccc2cccnc12 (stereo not given) | -56.6% (active)
CC(=O)c1cc2c(cc1NC(=O)Cn1nc(-c3ccc(F)cc3)ccc1=O)OCO2 | -11.4%
